Experimental data published in ChEMBL document CHEMBL4513149, “CO-ADD screening of MMV (CH) - MMV compounds” (2021).
Potency and affinity values are given separately.

test system: Cryptococcus neoformans; settings: Concentration 20 uM; ASSAY_TEST Inhibition of Fungal Growth; detection method Resazurin; Absorption (OD600-OD570); plate type 384well; NBS; CORNING #3640

Row | Structure (SMILES) | Inhibition
1 | O=C(N[C@H](Cc1ccccc1)C(=O)Nc1ccccc1N1CCOCC1)c1cccs1 | -4.85%
2 | Cl.O=C(Nc1ccc(N2CCNCC2)nc1)c1oc(-c2ccccc2)nc1C(F)(F)F | -3.82%
3 | CC(C)NCC(=O)Nc1cccc(C(=O)Nc2cccc(C(F)(F)F)c2)c1 | -11.79%
4 | COc1ccc(C(=N)N)cc1-c1cn(-c2ccc(C(=N)N)cc2)nn1.Cl.Cl | 4.63%
5 | Cc1cc2nc(NC(=O)C(C)(C)C)nc(Cl)c2n1Cc1ccc(Cl)cc1 | -0.22%
6 | CNC(=O)c1cc(S(=O)(=O)N2CCN(c3ccccn3)CC2)cs1 | -8.81%
7 | Cc1cc(OCC(=O)Nc2ccc(C(C)C)cc2)n(C)c(=O)c1C#N | 4.44%
8 | Cc1cc(OCC(=O)NCc2ccccc2)c2cc(Br)ccc2n1 | -5.48%
9 | O=C(Nc1nnc(S)s1)c1cc(Br)ccc1Cl | -3.6%
10 | Cc1nc(-c2ccccn2)nc(NCCc2ccc(S(C)(=O)=O)cc2)c1Cl | 2.36%
11 | Cc1nnc(NC(=O)c2cn(-c3ccccc3)nc2-c2ccccc2C)o1 | -7.03%
12 | Cc1cc(C)nc(-n2nc(C)cc2Nc2ccccc2)n1 | 39.43%
13 | CC(=O)Nc1ccc(-c2noc(CC3CCCN(Cc4cccc(F)c4C)C3)n2)cc1 (stereo not given) | -9.66%
14 | Clc1ccc(-n2cc(COc3ccnc4ccccc34)nn2)cc1 | -4.84%
15 | Cc1ccc2oc(-c3cc(NC(=O)Cc4ccccc4)ccc3Cl)nc2c1 | -8.89%
16 | CCCn1nnc(NC(=O)COc2ccc(C3CCCCC3)cc2)n1 | -8.36%
17 | O=C(Nc1ccc(F)c(-c2nc3cc(-c4ccccc4)cnc3[nH]2)c1)N1CCCC1 | -3.95%
18 | Cc1nn2c(O)c3c(nc2c1-c1ccc(F)cc1)CCCC3 | -6.74%
19 | CC(C)(C)n1nc(Cc2ccc(F)c(Cl)c2)c2c(N)ncnc21 | -6.05%
20 | COc1ccc(-c2cnc3ccc(N4CCCC4)nn23)cc1OC | -8.28%
